According to PubChem BioAssay (Tox21):
Results filed as inconclusive are left out. Where a call stands in place of a potency, no number is given. Unmarked numbers belong to inactive results. Active and inactive are the calls of the source. Calls follow the shape of the dose curve; as a rule, active = well fitted activation curve with a large enough effect in the repeat runs; inconclusive = weak or mixed curves; inactive = flat fitted curve, though single readings scatter.

Test: A CellTox Green Cytotoxicity Assay to monitor cytotoxicity in HepG2 cells - 16 hour (AID 1224876); also: nearly all actives have a fitted effect of over 45% in size
Conditions: CellTox Green fluorescence; series mostly up to 76.8 µM
Text: National Center for Advancing Translational Sciences [NCATS]
NIH Chemical Genomics Center [NCGC]
U.S. Environmental Protection Agency [EPA]
National Institutes of Environmental Health Sciences [NIEHS]
National Toxicology Program [NTP]
Cell-based models are critical for drug discovery. Determining the natural cytotoxic effects resulting from test compounds is an essential research activity. A CellTox Green Cytotoxicity Assay to monitor cytotoxicity in real time of continues cell culture during 40 hours of the compound treatment was used to screen Tox21 10K library compounds in HepG2 cells. CellTox Green Cytotoxicity Assay is a nonlytic, homogeneous, biofluorescent method to measure cytotoxicity in cell culture after experimental manipulation. The assay system uses a proprietary asymmetric cyanine dye that is excluded from viable cells but preferentially stains the dead cell's DNA. […] Viable cells produce no appreciable increases in fluorescence. Therefore, the fluorescence signal produced by the binding interaction with dead cell DNA is proportional to cytotoxicity.
The mixture of HepG2 cell suspension and reagents were dispensed at 600cells/6 ul/well in 1536-well tissue culture treated black solid bottom plates using a Multidrop dispenser. After the assay plates were incubated at a 37 C/5% CO2 incubator for 5 hours, 23 nL of compounds dissolved in DMSO, positive and negative controls was transferred to the assay plate by a pintool work station. The plates were incubated at 37 C for 40 hours. The fluorescence intensity were measured at 0h, 8h, 16h, 24h, 32h and 40h time points using ViewLux plate reader during compound treatment.
Potency is read from the fitted curve at half-maximal effect.

| Compound | Potency | cytotoxicity increase |
| --- | --- | --- |
| CCOC(=O)CC(=O)C(=O)OCC | inactive | – |
| C[Si](NC1CCCCC1)(NC1CCCCC1)NC1CCCCC1 | inactive | – |
| CCCCCCCCCCCCCCCCBr | – | -3.1% [at 15.8 µM] |
| CN(C(=O)C(Cl)Cl)c1ccc(OC(=O)c2ccco2)cc1 | inactive | – |
| O=C(C(=O)c1ccccc1)c1ccccc1 | inactive | – |
| CNCCCC1c2ccccc2C=Cc2ccccc21 | 23.9 µM (active) | – |
| CCCC(=O)O[C@]1(C(=O)COC(=O)CC)CC[C@H]2[C@@H]3CCC4=CC(=O)CC[C@]4(C)[C@H]3[C@@H](O)C[C@@]21C | – | -6.66% [at 15.8 µM] |
| CCOc1cc(N)c(Cl)cc1C(=O)NCC1CN(Cc2ccc(F)cc2)CCO1 (stereo not given) | inactive | – |
| CCCCCCCCCCCCCCC[C@H](O)[C@@H](N)CO | 23.9 µM (active) | – |
| CC(=O)CC(c1ccc([N+](=O)[O-])cc1)c1c(O)c2ccccc2oc1=O (stereo not given) | inactive | – |
| C(=C\c1ccccc1)/CN1CCN(C(c2ccccc2)c2ccccc2)CC1 | inactive | – |
| CCCCCCCCCCCC(=O)[O][Sn]([CH2]CCC)([CH2]CCC)[O]C(=O)CCCCCCCCCCC | inactive | – |
| O=C(Nc1ccccc1)Nc1ccccc1 | inactive | – |
| CO[Si](C)(OC)OC | inactive | – |
| O=c1[nH]c2ccc(S(=O)CCN3CCC(Cc4ccc(F)cc4)CC3)cc2o1 (stereo not given) | inactive | – |
| C=CC(=C)CCCC(C)(C)OC(C)=O | inactive | – |
| CCCCC(=O)O[C@]1(C(=O)CO)[C@@H](C)C[C@H]2[C@@H]3CCC4=CC(=O)C=C[C@]4(C)[C@@]3(F)[C@@H](O)C[C@@]21C | inactive | – |
| O=C(O)c1snc(Cl)c1Cl | inactive | – |
| C=CC(C)(C)CC(=O)OC | inactive | – |
| CCCCC/C(=C\c1ccccc1)CO | inactive | – |

| Compound | Potency | cytotoxicity increase |
| --- | --- | --- |
| O=C(O)c1ccc(CO)o1 | inactive | – |
| C=CC(=O)NCOCC(C)C | inactive | – |
| CCOC(=O)c1ccccc1C | inactive | – |
| Nc1ccc(S(=O)(=O)O)c(N)c1 | inactive | – |
| CNC(=O)N(c1ccccc1)c1ccccc1 | inactive | – |
| CC1CC(=O)NN=C1c1ccc(NCC(C)(C)NCC(O)COc2cc(Cl)ccc2C#N)cc1 (stereo not given) | inactive | – |
| Cc1cnc(C)c(C)n1 | inactive | – |
| CC1=CC(=O)CC(C)(C)C1(O)/C=C/C(C)=C\C(=O)O (stereo not given) | inactive | – |
| NC(=O)Nc1ccc(Cl)c(Cl)c1 | inactive | – |
| O=C(O)C(Cc1cc(I)c(O)c(I)c1)c1ccccc1 (stereo not given) | inactive | – |
| O=C1NCCN1 | inactive | – |
| O=C(CCCCCCC(=O)Nc1ccccc1)NO | inactive | – |
| CCCOCCOCCO | inactive | – |
| CCNC(=O)N1CCN(CCCC(c2ccc(F)cc2)c2ccc(F)cc2)CC1 | inactive | – |
| CC(C)C(OC(=O)c1ccccc1)C(C)(C)COC(=O)c1ccccc1 (stereo not given) | inactive | – |
| CCCCCCOC(=O)C(C)C | inactive | – |
| Fc1ccccc1[C@@H](F)COC1CCC(Nc2ncnc3[nH]ncc23)CC1 (stereo not given in full) | inactive | – |
| CC1(C)C(=O)N(Br)C(=O)N1Cl | inactive | – |
| CC(C)CCCC(=O)O | inactive | – |
| COc1ccccc1N=Nc1c(S(=O)(=O)O)cc2cc(S(=O)(=O)O)cc(NC(C)=O)c2c1O | inactive | – |
